Source: the supplement of paper PMC11417369
± gives the standard deviation of the averaged measurements. Whole data set: some 25,000 sequences, median “ln(normalized median fluorescence intensity)” near 7.9, cut for the highest 2% near 11. The sample holds the highest values, similar sequences and a random draw of the others, so the mix is not that of the screen.

These sequences were tested on PfAP2-I AP2 domain 3 (GST-tagged) (assay: gcPBM binding intensity (ln(normalized median fluorescence intensity)); higher = stronger DNA binding).
How it was run: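 For binding intensity, the highest Masliner-normalised natural-log median intensity across replicate spots of either probe orientation was taken. Protein bound to the array was stained with Alexa488 anti-GST antibody and scanned at 488 nm. The protein, GST-tagged P. falciparum DNA-binding domains from E. coli at about 25 μg on average, had been applied for 1 h to an Agilent 4 × 180k array of primer-extended double-stranded 36-bp intergenic genomic probes and negative controls.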
For “TAATAAAAAAAGTGCACACACATAATATTTATATAT [CACACA_site7548]”, the “gcPBM binding intensity (ln)” value was 9.7 ± 0.18. With ATATATATCTTTTGTGTGCACATATATATAATATAT the “gcPBM binding intensity (ln)” value was 9.79 ± 0.22. For “AAATACCTGATATATACACACTATGTTTTTCTTTTT [CACACA_site6680]”, the “gcPBM binding intensity (ln)” value was 7.77 ± 0.81. In the case of “CAAAAAACAACAGATCGTACAAAATATTATATATAT [XGTACX_site2285]”, the “gcPBM binding intensity (ln)” value is reported as 8.12 ± 0.67. In the case of “ATTTTTTTATTTTGTGCACACACATAAAAATATATA [CACACA_site762]”, the “gcPBM binding intensity (ln)” value is reported as 11.1 ± 0.27. With “ATATATATTTCTTAAAGTACATAATAATAAAAATAT [XGTACX_site8981]” the “gcPBM binding intensity (ln)” value was 7.79 ± 0.44. With “TTGTTCATTATGCACAGTACATAAAAAGTAAAAAAA [XGTACX_site2403]” the “gcPBM binding intensity (ln)” value was 10 ± 0.65. In the case of “ATAATAATATTATTTTGTACATATGTGCTTATTTAT [XGTACX_site5540]”, the “gcPBM binding intensity (ln)” value is reported as 8.375 ± 0.035. “CACATATATATGTGTGCATGTTGTATTATATATTTA [TGCATGCA_site632]” was tested, and the “gcPBM binding intensity (ln)” value was 8.69 ± 0.46. In the case of “AAATGAAATAAAATCATATATTTATAATTATTATAA [TGCATGCA_negctrl_site612]”, the “gcPBM binding intensity (ln)” value is reported as 7.27 ± 0.41. With “TTTGTTATATTTAATACACACATATTATAAACACAT [CACACA_site7703]” the “gcPBM binding intensity (ln)” value was 8.07 ± 0.34. In the case of “ACTAATAATTTGTCGGTGCATAAAATTATTTTTATT [GTGCAC_site9840]”, the “gcPBM binding intensity (ln)” value is reported as 10.8 ± 0.43. With “AATTTTTAGAAGAACACACACATATATATTATGACC [CACACA_site246]” the “gcPBM binding intensity (ln)” value was 7.75 ± 0.65. In the case of “ATGTTCTTTAAAACCACACACCCCCCAACCCCCCTC [CACACA_site2373]”, the “gcPBM binding intensity (ln)” value is reported as 10.6 ± 0.36. With “TAACTTAATATTAATGCACACAATTTATATATATAT [CACACA_site3903]” the “gcPBM binding intensity (ln)” value was 11.3 ± 0.38. In the case of “ACATACATATGTAAATGTACAAAATATCCATAGATT [XGTACX_site2782]”, the “gcPBM binding intensity (ln)” value is reported as 7.54 ± 0.77. “TGTATAAATATAATCACACATATATATATATATATA [CACACA_site4365]” was tested, and the “gcPBM binding intensity (ln)” value was 9.32 ± 0.53. With “ATGAGTGCACAAATATATATATATATATATATATAT [CACACA_negctrl_site404]” the “gcPBM binding intensity (ln)” value was 11 ± 0.56. With AATAACTATATATGTGTGCACAAAAATTTGACATAA the “gcPBM binding intensity (ln)” value was 10.7 ± 0.049. With “ATTGTTATTTATTGTGTGCGCATTAATACATACATA [GTGCAC_site9982]” the “gcPBM binding intensity (ln)” value was 8.95 ± 0.41. With “GAAATTACTTTATAAACACACATTTATTTTATTTTA [CACACA_site7007]” the “gcPBM binding intensity (ln)” value was 7.95 ± 0.26. In the case of “GAATAAAAAAAAAAAAAAATTTATTTTATAATAAAA [CACACA_negctrl_site1514]”, the “gcPBM binding intensity (ln)” value is reported as 7.24 ± 0.49. For “ACAAAGTAAAATAATGCATGTAGGTATACATAATTA [TGCATGCA_site607]”, the “gcPBM binding intensity (ln)” value was 7.71 ± 0.81. For “TATATTTCAGGGGGGAGTACAAATTTTTTTATATAA [XGTACX_site1600]”, the “gcPBM binding intensity (ln)” value was 11 ± 0.52. For “ATAAATAAAAATACATGAACAGGTCAGGTTATTTTT [CACACA_negctrl_site1007]”, the “gcPBM binding intensity (ln)” value was 7.29 ± 0.61. In the case of “TATGCAATAAAATATACACACAATATACTTATATAT [CACACA_site7691]”, the “gcPBM binding intensity (ln)” value is reported as 7.87 ± 0.4. With “CATAAATCAGCCATAACACACATACCTATATACATA [CACACA_site6324]” the “gcPBM binding intensity (ln)” value was 7.75 ± 0.57. With “TAAAAAATGATAGAAGTGCATAAAATAATATATATA [GTGCAC_site9904]” the “gcPBM binding intensity (ln)” value was 10.4 ± 0.13. In the case of “TATCATCTTAATATCGTGCACATTTATAGAACGAAA [GTGCAC_site9992]”, the “gcPBM binding intensity (ln)” value is reported as 11 ± 0.12. For “ATTATTATATAGTGTGCATGCAATATTAATAAAACC [TGCATGCA_site245]”, the “gcPBM binding intensity (ln)” value was 8.79 ± 0.52. In the case of “TGTGTATATCGATAAAGTACATTTGAAAAGTGACTT [XGTACX_site6957]”, the “gcPBM binding intensity (ln)” value is reported as 7.62 ± 0.51. With “CGTATATCACCAACTAGTACATATAAATAAATAAAT [XGTACX_site8837]” the “gcPBM binding intensity (ln)” value was 7.92 ± 0.5. In the case of “AATAAATTAGAAGGATGTACTTTGTTTAATATAGAG [XGTACX_site1943]”, the “gcPBM binding intensity (ln)” value is reported as 7.83 ± 0.37. With “AGTTATAAACATATGTGTACTTATAAAAACATATAG [XGTACX_site3268]” the “gcPBM binding intensity (ln)” value was 7.87 ± 0.47. “AATATTTATAAATTTACACACACACCGGTGAACATA [CACACA_site8579]” was tested, and the “gcPBM binding intensity (ln)” value was 7.79 ± 0.57. In the case of “AAAATTAAAATACGTACACACCTTATCTTTTTGGCT [CACACA_site4311]”, the “gcPBM binding intensity (ln)” value is reported as 8.21 ± 0.19. With “AAACAAAAAAGTAAGAAAAGGGATGATTGGATCCAA [CACACA_negctrl_site1230]” the “gcPBM binding intensity (ln)” value was 7.35 ± 0.78. “TATAATTTAAAATACACACACATATATATAATATAT [CACACA_site2000]” was tested, and the “gcPBM binding intensity (ln)” value was 7.71 ± 0.47. For “TTGTATACATAAAATGGTACAGAATATATAATTCTA [XGTACX_site7236]”, the “gcPBM binding intensity (ln)” value was 7.45 ± 0.61. With “AAGAAAATATAAAATGCACACTATAAATTGTATATA [CACACA_site7928]” the “gcPBM binding intensity (ln)” value was 8.73 ± 0.014. In the case of “GAAATAAATATAATATATATATATATATATATATGT [TGCATGCA_negctrl_site216]”, the “gcPBM binding intensity (ln)” value is reported as 8.25 ± 0.38. In the case of CATGAGGTATAAAAGGTGCAAATTAATGAGAACATT, the “gcPBM binding intensity (ln)” value is reported as 11.1 ± 0.36. With “TTTGTGTTTATAAATTGTACAAAGGTGCAAGAAGAA [XGTACX_site2159]” the “gcPBM binding intensity (ln)” value was 11.1 ± 0.87. With “TGATTCAATTTATGCACACTAAAAATTAATTATATT [CACACA_site271]” the “gcPBM binding intensity (ln)” value was 9.65 ± 0.23. For “ATATAAAACTAATTTCTTTTTCTCCTTTTATTTTGT [CACACA_negctrl_site1251]”, the “gcPBM binding intensity (ln)” value was 7.8 ± 0.59. With “ATTATGTATACATAAACACACATATATATAAAAAAA [CACACA_site262]” the “gcPBM binding intensity (ln)” value was 7.92 ± 0.64. For CATCATCTTTTAAAGGTGCATAATAATATTGTTAAT, the “gcPBM binding intensity (ln)” value was 11.4 ± 0.69. “TTTTTTTAATAGTGTGCACACAATATACAGAAAAAA [CACACA_site8399]” was tested, and the “gcPBM binding intensity (ln)” value was 10.1 ± 0.11. “ATTTTTTTACTGTAACCATATTTTTCCCTTTTATTC [CACACA_negctrl_site1143]” was tested, and the “gcPBM binding intensity (ln)” value was 7.95 ± 0.79. “CTAGGTATGCTTTAAACATGCAAAAATACAAATTAC [TGCATGCA_site239]” was tested, and the “gcPBM binding intensity (ln)” value was 7.97 ± 0.76. For “TATATATCAATATGCACACACAAGAAGTAATTATAA [CACACA_site7487]”, the “gcPBM binding intensity (ln)” value was 8.96 ± 0.22. “TAAACAAATAAATATTGTACATTTTTTCCTTTTAAT [XGTACX_site5594]” was tested, and the “gcPBM binding intensity (ln)” value was 7.38 ± 0.39. “AAGGAGAAATATTGCACACGTGCAAAATGGTATGAG [CACACA_site259]” was tested, and the “gcPBM binding intensity (ln)” value was 11.1 ± 0.35. In the case of “CCGTACAATTTTGTCACACATAAAATACTTATGTAT [CACACA_site4871]”, the “gcPBM binding intensity (ln)” value is reported as 7.66 ± 0.51. In the case of “TTTTAAACAAAAATTTGTACACAATAATTAAATATA [XGTACX_site6755]”, the “gcPBM binding intensity (ln)” value is reported as 7.79 ± 0.32. In the case of “AATATATATTTATATTGTACATATATATATATTTCT [XGTACX_site2603]”, the “gcPBM binding intensity (ln)” value is reported as 7.55 ± 0.34. For “AAAATTATCGTTATATGTACGCATCTTAATACGTAT [XGTACX_site4063]”, the “gcPBM binding intensity (ln)” value was 7.79 ± 0.4.
